Our source for the outcome and AC50 values is PubChem BioAssay (EPA / NIEHS).

The source made the active and inactive calls. Rule for the calls: active = hit-call score of the fitted dose curve at least 0.9, where 1 is the maximum; inactive = score below 0.9.

By AC50 is commonly meant the concentration at which the activity in the assay is half-maximal.

The nature of this experiment: CCTE_Simmons_MITO_max_resp_rate: CCTE's HepG2 Seahorse XF Respirometric Screening Assay at Maximal Respiratory State [uncoupled], Simmons Lab (AID 2284002). The following applies: actives raise or lower the signal. The method, then: CCTE_Simmons_MITO is cell-based, respirometric assay using HepG2 cells and a Seahorse XF Analyzer to measure oxygen consumption rates over four temporal phases spanning a total of 72 minutes: pre-injection (pre-treatment), basal (following test compound injection), maximal (following FCCP uncoupler injection), and inhibited (following rotenone/antimycin A injection)CCTE_Simmons_MITO_max_resp_rate is one of 4 assay components calculated from the CCTE_Simmons_MITO assay. It is designed to make measurements of maximal respiration using a form of respirometric reporter, as detected with […] signals by Seahorse XF96 technology. Data from the assay component CCTE_Simmons_MITO_max_resp_rate was analyzed at the endpoint, CCTE_Simmons_MITO_max_resp_rate_OCR, with bidirectional fitting relative to DMSO as the negative control and baseline of activity. Using a type of respirometric reporter, measures of maximal respiration for gain or loss-of-signal activity can be used to understand cellular oxygen consumption as it relates to cellular respiration. To generalize the intended target to other relatable targets, this assay endpoint is annotated to the mitochondria intended target family, where the subfamily is respiration.
Test chemicals were administered as a titrated series of 7 concentrations from 125 nM up to 100 uM [final] prior to kinetic endpoint detection at 6 minute intervals [3 min mix followed by 3 minutes measure] for 72 minutes. Three biological replicates of technical singles were run for every chemical concentration tested. Dimethylsulfoxide [DMSO] was used as the vehicle control. The electron transport chain inhibitor fenpyroximate was used as the positive control for decreased basal respiration and was administered as a titrated series of 6 concentrations from 250 nM up to 2.75 uM [final] with technical triplicates for the top concentration only. The uncoupler 2,4-dintirophenol was used as the positive control for increased basal respiration and was administered as a titrated series of 6 concentrations from 938 nM up to 40 uM [final] with technical triplicates for the top concentration only. A Seahorse XF Analzyer is required to measure the response.
`COc1cc(-c2ccc(N)c(OC)c2)ccc1N`: the call was inactive.
Take `CCOP(=S)(OCC)Oc1nc(Cl)c(Cl)cc1Cl`: the compound was called inactive.
Turning to `CCC(C)(C)c1ccc(O)c(C(C)(C)CC)c1`, the half-maximal activity concentration (AC50) was 78.2 µM (active).
`CC(C)(C)CC(C)(C)c1ccc(O)cc1`: the AC50 is 27.7 µM (active).
With `C=C(C)C(=O)[O][Sn]([CH2]CCC)([CH2]CCC)[CH2]CCC`, the AC50 was 5.4 µM (active).
On to `O=C1C2(Cl)C3(Cl)C4(Cl)C(Cl)(Cl)C5(Cl)C3(Cl)C1(Cl)C5(Cl)C24Cl` (stereo not drawn), for which the half-maximal activity concentration (AC50) was 35.8 µM (active).
On to `O=C(O)C(F)(F)C(F)(F)C(F)(F)C(F)(F)C(F)(F)C(F)(F)C(F)(F)C(F)(F)C(F)(F)C(F)(F)F`, for which the result was inactive.
On to `CC(C)(c1ccccc1)c1ccc(O)c(C(C)(C)c2ccccc2)c1`, for which the AC50 is 50 µM (active).
For `C[C@]12CCC(=O)C[C@@H]1CC[C@@H]1[C@@H]2CC[C@]2(C)[C@@H](O)CC[C@@H]12`, the call was inactive.
Regarding `CC(=O)[O][Hg][c]1ccccc1`, the AC50 is 13.1 µM (active).
Still for that read-out and setting: next, `CCCCCCCCc1ccc(O)cc1`: 39.5 µM (active).
As for `O=[N+]([O-])c1ccc(O)c([N+](=O)[O-])c1`, the compound was classed as inactive.
Regarding `O=C(Nc1ccc2[nH]ccc2c1)c1cc2cc(F)ccc2n1Cc1cccc(F)c1`, the compound was called inactive.
